96 molecules from PubChem BioAssay AID748 (Sanford-Burnham Center for Chemical Genomics, 2007) can be followed below.

Hit rate of the full screen: of about 96,000 compounds, about 100 (0.1%) were called active. This is one part of a sample in which actives are shown more often than they occur. Results with a measured potency or affinity are listed apart. Values without a mark were called inactive.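 The calls were made as follows: active = displacement above 50% at 20 µM plus a fluorescence interference ratio under 1.5; inactive = the rest.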

For this assay, the target named is Bcl-2-like protein 10 (Homo sapiens) (UniProt Q9HD36). In words: Bcl-B/TR3 peptide binding disruption – biochemical, fluorescence polarization, FITC-TR3 peptide, selectivity assay for Bfl-1 inhibitor project, primary screen (AID 748).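 Also: plate controls were wells without compound for no effect and wells lacking Bcl-B protein for full effect.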 As to conditions: FP displacement of FITC-TR3 peptide from Bcl-B; at 20 µM; active compounds read high. (In fluorescence polarisation assays a small probe gives low polarisation when free and higher when bound to something large.)
With `COC(=O)Cc1[nH]n(-c2nc3ccccc3s2)c(=O)c1C(C)=O`, the displacement was -6.8%.
For `COc1ccc(C2Nc3ccccc3C(=O)N2c2ccc(C)cc2)cc1Cn1nc(C)c([N+](=O)[O-])c1C` (stereo unspecified), the displacement is 8.3%.
Take `COc1ccccc1-n1c(C)nc2cc(C(=O)O)ccc21`: the displacement was -9.1%.
As to `O=CNCCCc1nc2ccccc2n1Cc1cccc2ccccc12`, the displacement was 1.8%.
For `Cc1cc(=O)n2c3c(cccc13)CCC2` the value was -9.7%.
`O=C(CCc1ccccc1)OCCN1CCOCC1`: the displacement was 5.9%.
For `CCCc1nnc(NC(=O)CCC(=O)N2CCN(CCOc3ccc(C)cc3)CC2)s1` the value was 1.6%; for `Cc1nn(-c2ccccn2)c2c1-c1nc(N)ncc1CC2`, 6%; for `CC(C)C1Nc2ccc(S(N)(=O)=O)cc2C2C=CCC21` (stereo unspecified), 25.6%.
For `CC(C)(C)NC(=O)c1sccc1C(=O)O`, the displacement is -1.7%.
Take `CCOC(=O)c1snc(-c2ccc(F)cc2)c1N`: the displacement was -3.1%.
The value for `O=[N+]([O-])c1ccc(Cl)c(-c2ccc(/C=N/c3c(-c4ccco4)nc4ccccn34)o2)c1` was 31.7%; that for `CN(C)S(=O)(=O)N(CC(=O)NCc1ccccc1)c1ccccc1` was 7.3%; that for `c1ccc(CSc2n[nH]c(-c3ccco3)n2)cc1` was -8.3%.
As for `COC(=O)CSc1nc2sc3c(c2c(=O)n1-c1ccccc1)CCN(C)C3`, the displacement was 4.6%.
As for `COc1ccc(C)cc1NS(=O)(=O)c1cn(C)c(=O)n(C)c1=O`, the displacement was -4.4%.
The value for `Cc1ccc(C)n1-c1ccc(C(=O)O)cc1` was 42.6%.
For `COC(=O)c1ccc(N2CCC(C)CC2)c(N)c1` the value was -13.4%; for `COc1ccc(OCCC(=O)OCC(=O)NCc2ccco2)cc1`, 16.1%.
For `O=C(O)C(Cc1ccccc1)N1C(=O)c2ccccc2C1=O` (stereo unspecified), the displacement is 9.7%.
With `CCCOP(=O)(OCCC)C(Nc1ccc(C(C)C)cc1)c1ccc([N+](=O)[O-])cc1` (stereo unspecified), the displacement is 13.7%.
For `CCOC(=O)c1cc2c(=O)n3cccc(C)c3nc2n(Cc2ccccc2Cl)c1=N` the value was -0.7%.
For the molecule `Cc1csc(NC(=O)CSc2nnc(Cn3c(=O)sc4ccccc43)n2-c2ccccc2)n1`, the displacement was -8.5%.
For `Cc1cc(C(=O)NCCC2=CCCCC2)no1` the value was -6.6%; for `COC(=O)CSc1nnc(CNS(=O)(=O)c2ccc(Cl)cc2)n1C`, 8.2%.
As for `CCC(=O)Nc1ccc2nc(SCC(=O)N3CCCC3)sc2c1`, the displacement is 5.1%.
Turning to `Cn1c(N2CCN(C(=O)NCc3ccccc3)CC2)nc2ccccc21`, the displacement was 6.9%.
For `COc1ccc(N=C2SC(CC(=O)Nc3ccccc3)C(=O)N2CC2CCCO2)cc1` (stereo unspecified) the value was -7.7%.
As for `CCCN=C(C)c1c(-c2ccccc2)[nH]n(-c2nc3ccccc3s2)c1=O`, the displacement is -6.3%.
The value for `CCC1=NNc2cccc3c(OC)ccc1c23` was 83.6% (active).
The value for `CCn1c(SCc2ccc(C#N)cc2)nnc1-c1cccc(Cl)c1` was -1.6%.
The value for `CCOc1cc(/C=C2\SC(=S)N(Nc3ccccc3)C2=O)ccc1O` was -87.6%; that for `Cc1cccc(NC(=O)CSc2nnc(-c3ccco3)c(-c3ccco3)n2)c1C` was 37.3%.
For the molecule `Cc1nnc(SCCn2c(N3CCC(C)CC3)nc3c2c(=O)[nH]c(=O)n3C)s1`, the displacement was -6.3%.
Turning to `C/C(N)=C(/C#N)C(=O)CSc1nnc(Nc2ccccc2C)s1`, the displacement is 4.3%.
The value for `CCn1c(SCC(=O)Nc2ccc(NC(C)=O)cc2)nnc1C1CC1` was -2.2%.
For `O=C(Nc1cccc(C(F)(F)F)c1)c1ccc2nc(-c3ccco3)c(-c3ccco3)nc2c1` the value was 19.6%; for `Nn1c(SCc2ccccc2)nnc1-c1ccco1`, -4.8%; for `O=c1[nH]c(NC2CCCCC2)nnc1Cc1ccccc1`, -7%.
The value for `NC1=NS(=O)(=O)NC1c1cccc(Cl)c1` (stereo unspecified) was -0.7%.
For `O=C(CSCc1ccc(Cl)cc1)c1ccco1`, the displacement was 16.6%.
The value for `Cc1c(C(=O)Nc2cccc3cccnc23)oc2ccccc12` was 10.7%; that for `CC(=O)c1ccc(NC(=O)c2noc3c2CCCCC3)cc1` was -0.9%; that for `Cc1ccc(CNC(=O)CCn2nc(-c3ccc(Cl)cc3)ccc2=O)cc1` was -8.8%.
For `O=C(NCc1ccco1)c1cccs1` the value was -12.3%.
For `Cc1cc(C)n(-c2ccc(C(=O)Nc3ccc4c(c3)OCO4)cc2)n1` the value was -4.8%; for `CCCC(=O)N1CCN(c2ccc(NC(=O)c3ccc(OCC)c([N+](=O)[O-])c3)cc2)CC1`, -1.6%.
For `COc1cccc(NC(=O)C(NC2CCCC2)c2ccccc2)c1` (stereo unspecified), the displacement was 2.1%.
For `Cc1cc(C)nc(/N=C(\N)C2=C(O)CC(C)(C)CC2=O)n1` the value was -12.3%; for `COc1ccc(C(=O)CCC(=O)N2CCN(c3ccc(N4CCOCC4)nn3)CC2)cc1`, 4.3%; for `COc1ccc(OC)c(C2=NO[C@@H]3C(=O)N(c4cc(Cl)ccc4OC)C(=O)[C@H]23)c1`, 6%.
For `Cc1nnc(NC(=O)NC(C)N2C(=O)C3C4C=CC(C4)C3C2=O)s1` (stereo unspecified) the value was -30.5%; for `CCOC(=O)C(C(=O)OCC)c1cc(Br)c2noc3c2c1C(=O)c1ccccc1-3`, -31.4%; for `Cc1nc(NC(=O)COC(=O)C(NC(=O)c2ccco2)C(C)C)c(Cl)cc1Cl` (stereo unspecified), 24.3%.
For the molecule `CCN(CC)S(=O)(=O)c1cc(C(=O)O)c(Cl)cc1Cl`, the displacement is -5.8%.
The value for `CC(C)(C)C(=O)CSc1nccc(=O)[nH]1` was 2.2%.
The value for `CCOC(=O)C1=C(O)/C(=C/N(C)C)N=C1C` was -3.9%; that for `CCOc1ccc(/C=N/NC(=O)COc2ccccc2-c2ccccc2)cc1` was 9.4%.
The value for `Cc1cc(C)nc(Nc2ccc(C(=O)O)cc2)n1` was 1.7%.
With `CN(C)S(=O)(=O)N(CC(=O)Nc1cccc(F)c1)c1ccccc1`, the displacement is 9.9%.
The value for `COc1ccc(CNC(=O)COC(=O)c2cc(-c3ccco3)nc3ccccc23)cc1` was 42.9%.
As for `Nc1nonc1OCCc1ccccc1`, the displacement was 2.7%.
For `COC(=O)Nc1c(C)nn(Cc2ccccc2C)c1C` the value was -0.7%.
The value for `CCC(=O)c1cc(-c2nc3ccccc3n2C)n(C)c1` was 3.7%.
The value for `CCOC(=O)c1c(COC(=O)c2ccco2)nc2ccccc2[n+]1[O-]` was -4.9%.
In the case of `CC(NC(=O)CSc1nnc(CC(=O)Nc2ccc(Cl)c(Cl)c2)n1C)c1ccccc1` (stereo unspecified), the displacement was -13.6%.
For `CCCC(=O)Nc1cccc(-c2nc3cc(C)c(C)cc3o2)c1` the value was -1.8%; for `Cc1nc(=S)n(-c2ccccc2)[nH]1`, -1.7%.
Consider `O=c1c2cc(N3CCOCC3)ccc2[nH]c(=S)n1CCCN1CCCC1`, for which the displacement is 13.1%.
`COC(=O)c1ccccc1NC(=O)c1noc2c1CCCC2`: the displacement was -7.7%.
With `Cc1ccc(S(=O)(=O)Cc2ccc(C(=O)N3CCN(Cc4ccccc4)CC3)o2)cc1`, the displacement is 16.9%.
As to `CC1CC(C)CN(C(=O)c2cc3c(s2)CCC3)C1` (stereo unspecified), the displacement was 0.4%.
In the case of `CCCCNC(=O)C1C2C=CC3(CN(Cc4ccc(C)cc4)C(=O)C13)O2` (stereo unspecified), the displacement is 2.1%.
The value for `COc1cccc(Cn2c(-c3cccs3)noc2=O)c1` was -1.2%; that for `CCOc1cc(N2CCOCC2)c(OCC)cc1NC(=O)CN1C(=O)NC2(CCc3ccccc32)C1=O` (stereo unspecified) was -7.8%; that for `Cc1c(C#N)c2ccccc2n1CC(=O)NC(C)c1ccccc1` (stereo unspecified) was 2.1%.
Turning to `CCCCC(=O)NC1=NC(=O)C(C)(C)S1`, the displacement is -8%.
For `O=S1(=O)CCC(NS(=O)(=O)c2cccc3cccnc23)C1` (stereo unspecified) the value was -3.6%; for `O=C(NCCO)c1ccc2nc(-c3ccco3)c(-c3ccco3)nc2c1`, 26.6%; for `CC(CC(=O)N1CCc2ccccc21)c1ccccc1` (stereo unspecified), 6.2%.
`Cc1nnc(SCC(=O)Nc2cccc(C(F)(F)F)c2)n1Cc1ccco1`: the displacement was 4.7%.
The value for `Cc1ccc(S(=O)(=O)NCCC(=O)NC2CCCC2)cc1` was 2%; that for `CCOC(=O)c1nn(-c2ccccc2)c(=O)c2c(N)scc12` was -1.6%.
For `Cc1cccc(-n2nnc(C(=O)NCc3ccc4c(c3)OCO4)c2N)c1` the value was -4.7%; for `Cc1cc(C)c2c(=O)c3c(oc2c1)C(=O)N(CCO)C3c1cccc(O)c1` (stereo unspecified), 3.4%.
The value for `Cc1ccccc1C1CC(=O)NC2=C1C(=O)CCC2` (stereo unspecified) was -1.2%; that for `CCn1c(SCC(=O)Nc2ccc(S(N)(=O)=O)cc2)nnc1-c1ccccc1OC` was -8.3%.
Regarding `Cc1cc(-c2nnc(-c3cc4ccccc4oc3=O)o2)c(C)n1-c1ccccc1`, the displacement was 2.6%.
For `CCOC(=O)c1cccc(NC(=O)CSc2nc(N)cc(N)n2)c1` the value was -1.6%; for `CCc1ccc(-n2nc3ccc(NC(=O)c4ccc5c(c4)OCO5)cc3n2)cc1`, -1%; for `CCCCOC(=O)Cn1c(=O)n(CC(=O)OCCCC)c2ccccc21`, 3.3%.
`c1ccc(Sc2cnc3ccccc3n2)cc1`: the displacement is -0.3%.
For `Clc1ccc(CN2CCCCCCC2)cc1Cl` the value was -0.5%; for `O=C(C1CCCN(Cc2ccncc2)C1)N1CCc2ccccc2C1` (stereo unspecified), -14.9%.
The value for `CCSc1nc(N)c2c3c(sc2n1)CN(C)CC3` was 1.8%.
The value for `Cc1cc(NC(=O)COC(=O)[C@H](C)NC(=O)c2ccccc2)no1` was 11.4%.
